activity, negative = cell killing and Potency data for 2 molecules are collected here from PubChem BioAssay (NCATS).

Structures are written as SMILES. Results filed as inconclusive are left out. Unmarked numbers belong to inactive results. Activity calls are given as the source filed them. The call rests on the fitted dose curve; in most records, active means well fitted inhibition curve with a large enough effect; inconclusive means small, poorly fitted or top-dose-only effect; inactive means flat fitted curve, though single readings scatter.

Assay [1] is described as follows: Drug repurposing screens with cells derived from glioblastoma tumor samples (AID 1345199). Further: on the % scale 0 is the no-effect control and ±100 the full control effect; nearly all actives have a fitted effect of over 40% in size. As to conditions: GBM patient neurospheres viability, ATP luminescence, 48 h; at 91.6 µM (top of the series); tumour line D. An outline of the steps: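 Primary testing used CD133+ neurospheres from four GBM patients, seven concentrations, 48 h exposure and ATP-based viability; confirmation added three slower-growing patient lines.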

The next assay concerns CP286. Briefly: qHTS profiling for inhibitors of Plasmodium falciparum proliferation (AID 504749). Further: nearly all actives have a fitted effect of over 60% in size. Further: potency means the concentration at half of the fitted maximal effect. As to conditions: P. falciparum in erythrocytes, SYBR Green DNA, 72 h; series mostly up to 28.7 µM. The gist of the method: (§1)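 Fluorescence of SYBR Green-bound parasite DNA, read at 485/535 nm, served as the growth measure. Infected erythrocytes were cultured with compound 72 h; artemisinin (0.29 uM) and DMSO wells defined the normalization range.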
(qHTS replaces the single test concentration by a dilution series.)

For the next assay, the system named is CP291. The description is as above. The following applies: P. falciparum in erythrocytes, SYBR Green DNA, 72 h; series mostly up to 28.7 µM. An outline of the steps: as §1
The test system of the next assay is CP297. The assay is described as above. As to conditions: P. falciparum in erythrocytes, SYBR Green DNA, 72 h; series mostly up to 28.7 µM. The gist of the method: as §1
The next assay relates to CP305. The description is as above. The following applies: P. falciparum in erythrocytes, SYBR Green DNA, 72 h; series mostly up to 28.7 µM. An outline of the steps: as §1
The subject of a further assay is CP315. The assay is described as above. As to conditions: P. falciparum in erythrocytes, SYBR Green DNA, 72 h; series mostly up to 28.7 µM. The gist of the method: as §1
The subject of the next assay is CP325. Described as above. The following applies: P. falciparum in erythrocytes, SYBR Green DNA, 72 h; series mostly up to 28.7 µM. An outline of the steps: as §1
A further assay has as its system CP329. The description is as above. As to conditions: P. falciparum in erythrocytes, SYBR Green DNA, 72 h; series mostly up to 28.7 µM. The gist of the method: as §1
The test system of a further assay is CP335. The description is as above. The following applies: P. falciparum in erythrocytes, SYBR Green DNA, 72 h; series mostly up to 28.7 µM. An outline of the steps:
as §1

The test system of another assay is DFO2036. The assay is described as above. As to conditions: P. falciparum in erythrocytes, SYBR Green DNA, 72 h; series mostly up to 28.7 µM. An outline of the steps: as §1
The subject of a further assay is DIV30. The assay is described as above. As to conditions: P. falciparum in erythrocytes, SYBR Green DNA, 72 h; series mostly up to 28.7 µM. The gist of the method:
as §1

In a further assay the test system is Dd2. The description is as above. As to conditions: P. falciparum in erythrocytes, SYBR Green DNA, 72 h; series mostly up to 28.7 µM. The gist of the method: as §1
A further assay deals with FAB9. The assay is described as above. The following applies: P. falciparum in erythrocytes, SYBR Green DNA, 72 h; series mostly up to 28.7 µM. An outline of the steps:
as §1

The subject of the next assay is GB4. The description is as above. As to conditions: P. falciparum in erythrocytes, SYBR Green DNA, 72 h; series mostly up to 28.7 µM. The gist of the method: as §1
The subject of another assay is ICS. The description is as above. As to conditions: P. falciparum in erythrocytes, SYBR Green DNA, 72 h; series mostly up to 28.7 µM. An outline of the steps: as §1
A further assay has as its system JCK. The assay is described as above. As to conditions: P. falciparum in erythrocytes, SYBR Green DNA, 72 h; series mostly up to 28.7 µM. The gist of the method:
as §1

A further assay concerns PAD. The description is as above. As to conditions: P. falciparum in erythrocytes, SYBR Green DNA, 72 h; series mostly up to 28.7 µM. An outline of the steps:
as §1

The subject of a further assay is PC15. The assay is described as above. As to conditions: P. falciparum in erythrocytes, SYBR Green DNA, 72 h; series mostly up to 28.7 µM. An outline of the steps: as §1
Another assay relates to PC49. Described as above. As to conditions: P. falciparum in erythrocytes, SYBR Green DNA, 72 h; series mostly up to 28.7 µM. An outline of the steps:
as §1

The test system of the next assay is SC27B. The description is as above. As to conditions: P. falciparum in erythrocytes, SYBR Green DNA, 72 h; series mostly up to 28.7 µM. The gist of the method:
as §1

For the molecule `Nc1ccc(N)c([N+](=O)[O-])c1`, the activity, negative = cell killing in assay [1] was -23.5%.
With `CCCCC(=O)N(Cc1ccc(-c2ccccc2-c2nn[nH]n2)cc1)C(C(=O)O)C(C)C` (stereo not given), the Potency result in the assay with CP286, in the assay with CP291, in the assay on CP297, in the assay on CP305, with CP315 and with CP325 was “inactive” in each case. In addition, the Potency entry in the assay with CP329, with DFO2036, in the assay with DIV30, with Dd2, with FAB9 and in the assay on JCK was “inactive” each time. For the same molecule, the Potency result in the assay with PAD, with PC15, in the assay on PC49 and with SC27B was “inactive” each time. Also, the Potency in the assay on CP335 is 6.01 µM (active); with GB4, 13.5 µM (active); in the assay with ICS, 7.94 µM (active).
